Screens (PubChem BioAssay)
Rows were chosen to be rich in hits. Some 0.84% of all compounds tested hit in one or more screens of this group.
NR2F2 inh: blocks human COUP-TFII nuclear receptor | P24468 | HEK293T NGFI-A luciferase reporter, luminescence | inhibition, % at 8.6 µM | actives 0.7% (n = 370,000);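 active = inhibition above a per-plate cutoff, mean inhibition of test wells between control levels plus 3 SD, cut at about 38% in these data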;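 note: cells cotransfected with COUP-TFII expression vector driving the NGFI-A reporter; 0% = median of COUP-TF2 test wells and 100% = reporter-only cells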
SRC1 inh: human NCOA1 inhibition; Q15788; HEK293 GAL4-SRC1 luciferase reporter, luminescence; inhibition, % at 3.6 µM; actives 0.12% (n = 360,000);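 active = inhibition above the campaign mean plus 3 SD, with each screening campaign given its own cutoff, cut at about 60% in these data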;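 note: 0% = DMSO treated cells and 100% = gossypol at 36 µM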
NCOA2 inhibitor: inhibits human steroid receptor coactivator 2; HEK293 GAL4-SRC2 luciferase reporter, luminescence; inhibition, % at 9 µM; actives 0.17% (n = 370,000); Q15596;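 active = inhibition above the mean inhibition of all tested compounds plus 3 SD, set per campaign, cut at about 52% in these data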;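 note: 0% = DMSO treated cells and 100% = cells given Gossypol at 36 µM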
LRH-1 inv ag: inverse agonists of human LRH-1 (NR5A2). actives 0.13% (n = 360,000). inhibition, % at 3.6 µM. O00482. HEK293T StAR-luciferase reporter, LRH-1 transfected, 24 h;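 active = inhibition above the mean inhibition of all tested compounds plus 3 SD, cut at about 73% in these data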;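 note: 0% = DMSO wells and 100% = reporter-only cells lacking LRH-1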
Target sequence (O00482 whole entry, looked up): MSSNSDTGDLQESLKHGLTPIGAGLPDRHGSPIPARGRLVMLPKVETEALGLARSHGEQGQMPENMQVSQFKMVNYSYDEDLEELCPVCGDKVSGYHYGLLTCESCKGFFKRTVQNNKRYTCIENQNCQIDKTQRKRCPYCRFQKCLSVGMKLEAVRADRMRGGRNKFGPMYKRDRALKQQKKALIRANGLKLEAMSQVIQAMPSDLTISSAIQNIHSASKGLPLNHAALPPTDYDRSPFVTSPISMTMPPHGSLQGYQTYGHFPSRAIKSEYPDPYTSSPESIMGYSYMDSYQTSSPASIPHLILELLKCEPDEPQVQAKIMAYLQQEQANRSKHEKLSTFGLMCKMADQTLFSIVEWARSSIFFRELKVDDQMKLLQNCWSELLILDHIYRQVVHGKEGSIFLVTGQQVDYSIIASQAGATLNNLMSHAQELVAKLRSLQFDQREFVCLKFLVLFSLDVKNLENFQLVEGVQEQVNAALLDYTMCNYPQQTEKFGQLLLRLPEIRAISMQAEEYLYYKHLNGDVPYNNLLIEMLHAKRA
NCOA3 inh: inhibits human SRC3 coactivator. Q9Y6Q9. HEK293 GAL4-SRC3 luciferase reporter, luminescence. inhibition, % at 3.6 µM. actives 0.17% (n = 360,000). AID 588352;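 active = inhibition above a per-campaign cutoff, the mean of all compounds plus 3 SD, cut at about 60% in these data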;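 note: 0% = DMSO-treated cells and 100% = gossypol-treated cells at 36 µM; higher means less SRC3-driven luciferase light from the GAL4 reporter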
VP16 Luc counter: inhibits VP16 reporter, flagging COUP-TFII antagonist hits; shares compounds with NR2F2 inh; HEK293 Gal4-VP16 luciferase reporter, luminescence; inhibition, % at 8.5 µM; actives 25% (n = 2,500); AID 687007; in the data active = inhibition above about 13%
NR2F2 inh conf: confirmation of human COUP-TFII (NR2F2) inhibitors. shares compounds with NR2F2 inh. HEK293 NGFI-A luciferase reporter, luminescence. inhibition, % at 8.5 µM. actives 45% (n = 2,500). AID 687008;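 active = mean inhibition over three repeats above a set limit taken from the earlier primary screen, cut at about 38% in these data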;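 note: 100% = cells given the luciferase reporter alone without the COUP-TF2 vector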
Active calls of the source: *; nt = no result shown; ! = not confirmed by another sample.

SMILES	NR2F2 inh	SRC1 inh	NCOA2 inhibitor	LRH-1 inv ag	NCOA3 inh	VP16 Luc counter	NR2F2 inh conf
O=NN(CCF)C(=O)NC1CCC(=O)NC1=O (stereo unspecified)	6	nt	-11	-10	nt	nt	nt
Fc1ccccc1CN1Cc2ccccc2-n2nncc2C1	6	-12	-12	17	-4	nt	nt
CCOC(=O)[C@]12Cc3cc(OC)ccc3[C@H]1N(C1CCCCC1)C(=O)c1cc(OC)ccc12	23	nt	23	37	nt	nt	nt
O=C(CN1C(=O)[C@@H](Cc2c[nH]c3ccccc23)N=C(c2ccccc2)c2ccccc21)NC1CCCCC1	3	nt	-16	nt	nt	nt	nt
CCOC(=O)[C@]12Cc3cc(C)ccc3[C@H]1N(C1CCCCC1)C(=O)c1cc(OC)ccc12	52*	nt	19	94*	nt	25*	36
COC(=O)c1ccc(NC(=O)CSc2nc3ccc(N4C(=O)C5C6C=CC(C6)C5C4=O)cc3s2)cc1 (stereo unspecified)	64*	-15	50	39	34	-25	37
C=C1C(=O)O[C@@H]2C[C@@H](C)[C@@H]3C=CC(=O)[C@@]3(C)[C@@H](OC(=O)CC(=O)O[C@H]3[C@@H]4C(=C)C(=O)O[C@@H]4C[C@@H](C)[C@@H]4C=CC(=O)[C@]43C)[C@H]12	98*	66*	94*	87*	74*	96*	109*
NC(Cc1ccccc1)[P+](=O)O (stereo unspecified)	-28	nt	-14	nt	nt	nt	nt
O=C1C(=O)c2cccc3cccc1c23	2	-11	-12	15	14	nt	nt
O=C1/C(=C\c2ccc(Cl)c(Cl)c2)N2CCC1CC2	9	-8	6	6	16	nt	nt
CC(=O)OC1C(=O)OCC23CCC4(C)OC4C2OC2CC(OC(=O)C=CC=CC(=O)OCCC1C)C3(C)C21CO1 (stereo unspecified)	89*	96*	72*	98*	93*	10	86*
CC(=O)O[C@H]1C[C@@H]2OC3C=C(C)CCC3(C)[C@@]1(C)[C@@]21CO1 (stereo partly specified)	77*	94*	69*	97*	92*	16*	72*
COC(=O)C1=C(c2ccc(C(C)=O)cc2)C[C@@H]2CC[C@H]1N2C(=O)N1CCCCC1	nt	-1	nt	-3	15	nt	nt
COP(=O)(C(=O)Nc1ccccc1)C(CC(C)C)NC(=O)OCc1ccccc1 (stereo unspecified)	-13	nt	5	nt	nt	nt	nt
CN1C(=O)NC(=O)/C(=C\C=C\c2ccccc2[N+](=O)[O-])C1=O	9	nt	-4	nt	nt	nt	nt
CC(=O)OC1C(O)C(C)OC(OC2C(OC(=O)C3CCC4C(C3)OC3(CC(OC(=O)/C=C/c5ccccc5)C(C)CO3)C43CO3)OC(C)C(O)C2OC(C)=O)C1O (stereo unspecified)	91*	96*	72*	99*	95*	23*	87*
CC(=O)OC1CC(OC2C(O)CC(OC3C(O)CC(OC4CCC5(C)C(CCC6C5CCC5(C)C(C7=CC(=O)OC7)CCC65O)C4)OC3C)OC2C)OC(C)C1OC1OC(CO)C(O)C(O)C1O (stereo unspecified)	77*	92*	60*	99*	89*	56*	78*
O=C(c1ccc(Cl)cc1)C1CCCN(Cc2cccc3ncccc23)C1 (stereo unspecified)	41*	4	33	-2	17	12	45*
CCCNS(=O)(=O)c1ccc(OCC(=O)N2CCN(Cc3ccc4c(c3)OCO4)CC2)c(C)c1	46*	14	26	31	13	1	21
Cc1ccc(OC(=O)N(C)C[C@H]2OCc3cnnn3CCCC(=O)N([C@@H](C)CO)C[C@@H]2C)cc1	5	nt	-5	nt	nt	nt	nt
O=[N+]([O-])c1ccccc1-c1cc(-c2ccccc2)cc(-c2ccccc2)[n+]1Cc1ccccc1Cl	56*	nt	-23	nt	nt	14*	44*
CC(C)c1oc(=O)cc2c1[C@@H](O)[C@H]1OC(=O)[C@@]3(C)CC[C@@H](O)[C@@]2(C)C13 (stereo partly specified)	42*	25	-49	72	62*	-18	31
COc1ccc(C(c2nnnn2-c2ccc(OC)cc2)N2CCC(n3c(=O)[nH]c4ccccc43)CC2)cc1 (stereo unspecified)	5	24	10	12	17	nt	nt
CN(Cc1cccc(-c2cccnc2)c1)C(=O)Oc1ccc([N+](=O)[O-])cc1	51*	nt	52	41	nt	9	31
CN1CC[C@@H]2CN[C@H](c3ccccc3Br)C[C@@H]21	11	nt	-9	nt	nt	nt	nt
SMILES	NR2F2 inh	SRC1 inh	NCOA2 inhibitor	LRH-1 inv ag	NCOA3 inh	VP16 Luc counter	NR2F2 inh conf
COC(=O)C1=C(c2ccc(F)cc2F)C[C@@H]2CC[C@H]1N2C(=O)N1CCC(C)CC1	7	-5	2	4	10	nt	nt
CC(=O)c1ccc(OCC(=O)N2CCCC(N(C)Cc3ccccc3)C2)cc1 (stereo unspecified)	-24	5	-8	10	-3	nt	nt
CCOC(=O)[C@]12Cc3ccc(C)cc3[C@H]1N(C1CCCCC1)C(=O)c1cc(OC)ccc12	52*	nt	-2	62	nt	23*	35
CC1CCC/C=C/C2CC(O)CC2C(O)/C=C/C(=O)O1 (stereo unspecified)	59*	9	26	77*	59	8	34
CCCOC(=O)c1ccc(-[n+]2c(-c3ccccc3)cc(-c3ccccc3)cc2-c2ccccc2)cc1	55*	21	36	58	40	23*	48*
O=C(c1ccccc1)N1Cc2cc(Br)ccc2-n2nncc2C1	-9	nt	-9	nt	nt	nt	nt
CCOC(=O)C(O)(c1ccc(NC(=S)NC(=O)c2ccc(Cl)cc2Cl)c(C)c1)C(F)(F)F (stereo unspecified)	38*	23	22	5	24	-4	19
O=C1C(=O)c2ccccc2-c2ccccc21	109*	95*	95*	103*	95*	96*	110*
CN(C)c1ccc(/C=C/C=C/c2sc3ccccc3[n+]2C)cc1	28	32	9	47	39	nt	nt
CC(=O)OC[C@]12CCC(C)=C[C@H]1O[C@@H]1[C@H](O)[C@@H](OC(C)=O)[C@@]2(C)[C@]12CO2	91*	95*	75*	102*	95*	18*	90*
O=C(O)CCl	13	nt	3	nt	nt	nt	nt
CCOC(=O)[C@]12Cc3cc(Cl)ccc3[C@H]1N(C1CCCCC1)C(=O)c1cc(OC)ccc12	59*	nt	-2	97*	nt	53*	60*
CN(C(=O)COC(=O)c1cn(C)c2ccccc12)C1CCCCC1	-5	-2	-2	-3	6	nt	nt
CCOC(=O)[C@]12Cc3cc(OC)ccc3[C@H]1N(C)C(=O)c1cc(OC)ccc12	15	nt	11	17	nt	nt	nt
O=C(c1ccc(C(F)(F)F)cc1)C1CCCN(Cc2ccc(CO)o2)C1 (stereo unspecified)	-9	2	14	20	14	nt	nt
CCOc1cccc(CNCCc2c(C)[nH]c3ccc(OC(F)(F)F)cc23)c1O	51*	22	26	28	23	-3	41*
CCOC(=O)[C@]12Cc3ccc(C)cc3[C@H]1N(C1CCCCC1)C(=O)c1ccccc12	50*	nt	-3	52	nt	17*	30
